Reference: PubChem BioAssay
Activity calls are given as the source filed them.

Experiments:
[1] = tested on: Plasmodium falciparum Sir2 (PF13_0152, Sir2A); assay: Plasmodium falciparum Sir2A binding compounds – biochemical, small-molecule microarray, 635 nm fluorescence, primary screen (AID 1098); details: fluorescence 635 nm, higher = more signal;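 also: score merges spot fluorescence intensity with its signal-to-noise ratio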
[2] = probe aDKK1 binding to arrayed compounds – biochemical, biotinylated probe, 635/667 nm fluorescence, primary screen (AID 1099); details: small-molecule microarray, higher = more signal;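 also: score merges 667nm spot fluorescence with signal to noise across triplicate slides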
[3] = probe aCHRDL2 binding to arrayed compounds – biochemical, biotinylated probe, 635/667 nm fluorescence, primary screen (AID 1100); details: small-molecule microarray, higher = more signal
[4] = change in splice reporter luminescence, either direction, cell-based, HEK293, spliceosome inhibition project, primary screen (AID 1101); details: HEK293 splicing luciferase reporter, 24 h, higher = more signal, called active from +8 up or from −8 down;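 also: HEK293 cells carrying a splicing-competent luciferase reporter gene; test concentration not given here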
[5] = target: Fibroblast growth factor 10 (Homo sapiens) (UniProt O15520); assay: compounds binding fibroblast growth factor 10 – biochemical, small-molecule microarray, 635 nm fluorescence, primary screen (AID 1102); details: FGF10 binding, fluorescence 635 nm, higher = more signal
Fibroblast growth factor 10 (Homo sapiens), sequence (O15520 whole entry, looked up): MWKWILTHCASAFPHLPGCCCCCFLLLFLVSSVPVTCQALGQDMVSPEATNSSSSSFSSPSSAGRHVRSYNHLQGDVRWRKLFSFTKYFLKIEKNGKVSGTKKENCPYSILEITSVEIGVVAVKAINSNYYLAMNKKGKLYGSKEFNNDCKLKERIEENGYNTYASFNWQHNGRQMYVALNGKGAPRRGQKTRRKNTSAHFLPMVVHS

[6] = tested on: glycogen synthase kinase-3 (GSK3A per assay name; protocol says GSK3B); assay: compounds binding glycogen synthase kinase-3 – biochemical, small-molecule microarray, 635 nm fluorescence, GSK3A, primary screen (AID 1103); details: fluorescence 635 nm, higher = more signal; also: the record names both GSK3A and GSK3B
[7] = target: Epidermal growth factor receptor (Homo sapiens) (UniProt P00533); assay: compounds binding epidermal growth factor receptor – biochemical, small-molecule microarray, 635 nm fluorescence, primary screen (AID 1104); details: EGFR binding, higher = more signal;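 also: score merges 667 nm emission intensity with spot signal to noise over triplicate slides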
Epidermal growth factor receptor (Homo sapiens), sequence (P00533 whole entry, looked up): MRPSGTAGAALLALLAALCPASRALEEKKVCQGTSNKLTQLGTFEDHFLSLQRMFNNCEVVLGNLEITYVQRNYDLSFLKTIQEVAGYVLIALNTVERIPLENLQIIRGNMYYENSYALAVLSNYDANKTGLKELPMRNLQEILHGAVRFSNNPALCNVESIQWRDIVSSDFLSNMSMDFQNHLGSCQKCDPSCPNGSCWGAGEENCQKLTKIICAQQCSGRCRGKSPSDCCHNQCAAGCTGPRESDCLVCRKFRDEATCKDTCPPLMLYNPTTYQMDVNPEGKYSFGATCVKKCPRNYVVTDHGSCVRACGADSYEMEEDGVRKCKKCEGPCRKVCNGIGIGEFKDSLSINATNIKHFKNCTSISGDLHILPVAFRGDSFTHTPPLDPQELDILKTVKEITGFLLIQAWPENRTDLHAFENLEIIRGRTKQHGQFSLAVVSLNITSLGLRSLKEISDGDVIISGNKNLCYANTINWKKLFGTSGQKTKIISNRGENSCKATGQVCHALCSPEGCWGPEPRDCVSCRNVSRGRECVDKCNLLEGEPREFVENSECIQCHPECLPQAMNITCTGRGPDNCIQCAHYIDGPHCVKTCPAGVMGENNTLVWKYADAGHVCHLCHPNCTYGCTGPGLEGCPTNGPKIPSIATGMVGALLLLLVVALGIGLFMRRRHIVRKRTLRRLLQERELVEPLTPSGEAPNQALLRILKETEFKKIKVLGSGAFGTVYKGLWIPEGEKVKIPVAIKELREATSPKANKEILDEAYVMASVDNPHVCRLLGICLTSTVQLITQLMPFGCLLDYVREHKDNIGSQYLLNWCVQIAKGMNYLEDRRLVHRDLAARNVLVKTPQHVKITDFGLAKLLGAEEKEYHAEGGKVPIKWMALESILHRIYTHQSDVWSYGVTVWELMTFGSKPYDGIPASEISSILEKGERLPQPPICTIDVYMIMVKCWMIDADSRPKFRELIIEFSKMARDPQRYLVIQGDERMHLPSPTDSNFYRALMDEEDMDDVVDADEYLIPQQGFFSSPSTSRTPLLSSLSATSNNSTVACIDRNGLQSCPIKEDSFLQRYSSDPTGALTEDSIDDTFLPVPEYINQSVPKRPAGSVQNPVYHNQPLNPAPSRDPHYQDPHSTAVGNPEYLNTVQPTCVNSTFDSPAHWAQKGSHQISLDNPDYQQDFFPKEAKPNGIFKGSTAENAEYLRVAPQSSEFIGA

[8] = target: Follistatin-related protein 3 (Homo sapiens) (UniProt O95633); assay: compounds binding follistatin-related protein 3 – biochemical, small-molecule microarray, 635 nm fluorescence, primary screen (AID 1105); details: FSTL3 binding, higher = more signal;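 also: score merges emission near 667 nm and signal to noise per printed spot across three slides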
Follistatin-related protein 3 (Homo sapiens), sequence (O95633 whole entry, looked up): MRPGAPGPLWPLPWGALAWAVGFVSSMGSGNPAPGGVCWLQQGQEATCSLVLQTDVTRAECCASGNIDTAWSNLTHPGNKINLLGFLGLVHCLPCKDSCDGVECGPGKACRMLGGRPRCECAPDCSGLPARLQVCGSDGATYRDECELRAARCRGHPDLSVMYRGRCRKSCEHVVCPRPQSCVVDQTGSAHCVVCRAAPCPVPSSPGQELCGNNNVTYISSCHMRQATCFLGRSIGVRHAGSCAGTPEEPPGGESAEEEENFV

[9] = target: Dickkopf-related protein 1 (Homo sapiens) (UniProt O94907); assay: small molecules binding DKK1 protein – biochemical, small-molecule microarray, 635 nm fluorescence scan, primary screen (AID 1106); details: higher = more signal;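 also: score merges emission near 667 nm with signal to noise over three replicate slides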
Dickkopf-related protein 1 (Homo sapiens), sequence (O94907 whole entry, looked up): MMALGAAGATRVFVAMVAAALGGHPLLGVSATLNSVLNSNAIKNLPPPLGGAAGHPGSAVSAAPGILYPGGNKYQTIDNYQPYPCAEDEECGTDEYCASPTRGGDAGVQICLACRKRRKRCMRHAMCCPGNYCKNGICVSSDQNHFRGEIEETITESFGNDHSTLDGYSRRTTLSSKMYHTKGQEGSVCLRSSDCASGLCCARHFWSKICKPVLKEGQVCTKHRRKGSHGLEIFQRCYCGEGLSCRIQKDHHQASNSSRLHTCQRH

[10] = tested on: Inhibin beta A chain (activin A); assay: small molecules binding activin A – biochemical, small-molecule microarray, 635 nm fluorescence scan, primary screen (AID 1107); details: INHBA, higher = more signal;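 also: mouse activin A protein probed at 4.33 µg/mL on printed slides; score merges bound-protein fluorescence near 667 nm with spot signal-to-noise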
[11] = tested on: Human papillomavirus type 1a protein E7 (residues 44-93); assay: small molecules binding HPV E7 44-93 – biochemical, small-molecule microarray, residues 44-93, 635 nm fluorescence, primary screen (AID 1108); details: fluorescence 635 nm, higher = more signal;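 also: E7 fragment applied at 1 µg/mL in TBST for 1 h at 4 C; score combines spot fluorescence with its signal to noise ratio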
[12] = hepatitis C replication reporter changes, two-sided – Huh7 cells, luciferase reporter, HCV replication inhibitor project, primary screen (AID 1109); details: Huh7 HCV replicon luciferase reporter, 48 h; higher = more signal;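 also: huh7 hepatoma cells harbouring a luciferase neomycin HCV replicon reporter; luciferase luminescence as measure of HCV replicon replication; test concentration not given here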
[13] = target: Left-right determination factor 2 (Homo sapiens) (UniProt O00292); assay: small molecules binding LEFTY2 protein – biochemical, small-molecule microarray, 635 nm fluorescence scan, primary screen (AID 1110); details: higher = more signal
Left-right determination factor 2 (Homo sapiens), sequence (O00292 whole entry, looked up): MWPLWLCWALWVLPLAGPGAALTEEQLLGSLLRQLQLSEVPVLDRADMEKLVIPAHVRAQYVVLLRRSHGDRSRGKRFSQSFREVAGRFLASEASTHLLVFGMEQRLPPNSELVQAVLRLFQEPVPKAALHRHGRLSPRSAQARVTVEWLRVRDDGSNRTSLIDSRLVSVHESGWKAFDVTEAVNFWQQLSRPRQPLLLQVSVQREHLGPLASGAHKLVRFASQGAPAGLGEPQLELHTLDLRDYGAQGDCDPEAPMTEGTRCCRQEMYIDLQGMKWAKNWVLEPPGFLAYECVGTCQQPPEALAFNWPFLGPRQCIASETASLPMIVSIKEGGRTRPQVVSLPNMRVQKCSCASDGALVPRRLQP

[14] = target: Calmodulin-1 (Homo sapiens) (UniProt P0DP23); assay: small molecules binding calmodulin-1 with EGTA – biochemical, small-molecule microarray, Cy5-labelled CALM1, profiling panel (AID 1111); details: Cy5-CALM1 binding fluorescence, higher = more signal;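 also: labelled calmodulin applied in Tris saline Tween buffer holding calcium plus EGTA and DTT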
[15] = target: Calmodulin-1 (Homo sapiens) (UniProt P0DP23); assay: small molecules binding Ca-loaded calmodulin-1 – biochemical, small-molecule microarray, Cy5-labelled CALM1, plus calcium, artefact control for SMM control-protein annotation, profiling panel (AID 1112); details: Cy5-CALM1 binding fluorescence, higher = more signal;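 also: score merges spot fluorescence with signal to noise from triplicate slides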
[16] = probe aWnt5a binding to arrayed compounds – biochemical, biotinylated probe, 635/667 nm fluorescence, primary screen (AID 1113); details: small-molecule microarray, higher = more signal;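 also: score merges 667 nm fluorescence intensity with signal-to-noise per printed feature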
[17] = probe aShh binding to arrayed compounds – biochemical, biotinylated probe, 635/667 nm fluorescence, primary screen (AID 1114); details: small-molecule microarray, higher = more signal;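 also: probe is biotin-labelled aShh protein from a stem cell growth factor screen; measures binding of labelled protein to compounds printed on the slide; score merges feature fluorescence at 667 nm with signal-to-noise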
[18] = probe aNog binding to arrayed compounds – biochemical, biotinylated probe, 635/667 nm fluorescence, primary screen (AID 1115); details: small-molecule microarray, higher = more signal;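 also: probe is biotinylated aNog protein used at 0.15 µg/mL for 1 h at 4 C; z-score combines 667 nm fluorescence of each spot with its signal to noise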
[19] = target: Torsin-1A-interacting protein 1 (Homo sapiens) (UniProt Q5JTV8); assay: compound microarray binding of lysate hLAP1 – cell lysate, small-molecule microarray, COS7 lysate, 635/667 nm fluorescence, primary screen (AID 1116); details: 635 nm fluorescence, higher = more signal
Torsin-1A-interacting protein 1 (Homo sapiens), sequence (Q5JTV8 whole entry, looked up): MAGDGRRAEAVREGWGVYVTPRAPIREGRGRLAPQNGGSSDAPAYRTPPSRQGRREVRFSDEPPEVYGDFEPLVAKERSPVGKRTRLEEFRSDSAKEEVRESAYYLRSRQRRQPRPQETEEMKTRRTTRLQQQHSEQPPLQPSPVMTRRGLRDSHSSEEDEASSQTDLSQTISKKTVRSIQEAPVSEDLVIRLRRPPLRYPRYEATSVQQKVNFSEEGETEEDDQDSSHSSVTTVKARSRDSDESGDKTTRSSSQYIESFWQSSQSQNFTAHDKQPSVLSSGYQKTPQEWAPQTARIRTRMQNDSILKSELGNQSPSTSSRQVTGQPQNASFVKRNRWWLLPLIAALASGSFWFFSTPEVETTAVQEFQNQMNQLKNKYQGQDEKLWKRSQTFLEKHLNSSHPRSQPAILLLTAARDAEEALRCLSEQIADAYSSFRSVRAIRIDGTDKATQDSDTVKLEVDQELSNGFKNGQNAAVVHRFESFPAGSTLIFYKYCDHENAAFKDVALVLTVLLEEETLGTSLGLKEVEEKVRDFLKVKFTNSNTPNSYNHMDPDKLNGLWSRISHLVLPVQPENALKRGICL

[20] = target: Alpha-bungarotoxin (Bungarus multicinctus) (UniProt P60615); assay: compounds binding labelled alpha-BTX control protein – biochemical, small-molecule microarray, Alexa647 label, 635/667 nm fluorescence, artefact control for SMM control protein annotation, profiling panel (AID 1117); details: alpha-BTX-A647 binding fluorescence, higher = more signal
Alpha-bungarotoxin (Bungarus multicinctus), sequence (P60615 whole entry, looked up): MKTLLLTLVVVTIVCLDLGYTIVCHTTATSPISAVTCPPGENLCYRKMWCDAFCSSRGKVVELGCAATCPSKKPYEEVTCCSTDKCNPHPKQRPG

| SMILES | composite z-score [1] | composite z-score [2] | composite z-score [3] | z-score [4] | composite z-score [5] | composite z-score [6] | composite z-score [7] | composite z-score [8] | composite z-score [9] | composite z-score [10] | composite z-score [11] | z-score [12] | composite z-score [13] | composite z-score [14] | composite z-score [15] | composite z-score [16] | composite z-score [17] | composite z-score [18] | composite z-score [19] | composite z-score [20] |
| --- | --- | --- | --- | --- | --- | --- | --- | --- | --- | --- | --- | --- | --- | --- | --- | --- | --- | --- | --- | --- |
| [N-]=[N+]=NCc1ccccc1[C@H]1OC(c2ccc(OCCCO)cc2)=N[C@@]1(CCS(=O)(=O)c1ccccc1)C(N)=O | 1.37 | 0.605 | 1.07 | -0.503 (inactive) | 1.5 | 1.1 | -0.216 | 0.441 | -0.0333 | 1.29 | 1.11 | -0.281 | 0.264 | 0.145 | 0.257 | -0.096 | 0.265 | 1.4 | 1.47 | 2.43 |
| CCOC(=O)C[C@H]1[C@H](OC(=O)c2ccc(-c3ccccc3)cc2)[C@@H](NC(=O)C2CCCCC2)c2cc(OCCCO)ccc2N1C(=O)c1ccccc1 | 0.3 | -0.141 | -0.464 | -0.0213 (inactive) | 0.616 | 0.258 | 0.0979 | 0.584 | 0.237 | 0.117 | 0.959 | -1.84 | 0.365 | 0.413 | -0.0071 | -0.0822 | -0.123 | -0.232 | -0.241 | 0.0785 |
| CC(C)(C)N1CC=CC23O[C@@H]4C=CCOC(=O)[C@@H]4[C@H]2C(=O)N(CCCO)[C@@H]3C1=O (stereo not given in full) | 1.43 | -0.451 | 0.726 | -1.28 (inactive) | -1.3 | -1.13 | -1.66 | -1.69 | -1.26 | 0.301 | -0.62 | 0.104 | -2.12 | -1.03 | 0.392 | -0.232 | -0.297 | -0.425 | 0.412 | -2.03 |
| C=CC[C@]1(C(=O)N(C)C)N=C(c2ccc(OCCCO)cc2)O[C@H]1c1ccccc1N=[N+]=[N-] | 0.265 | 0.776 | 1.14 | -0.288 (inactive) | 0.762 | 0.346 | -0.257 | 0.859 | -0.367 | 0.889 | 1.4 | -0.277 | -0.406 | 2.27 | 0.116 | 0.0559 | 0.158 | -0.0009 | 0.959 | 2.03 |
| O=C1NC(=O)C2C1C=CC(C(O)c1ccc3c(c1)OCO3)N2Nc1ccccn1 (stereo not given) | 0.165 | 0.301 | 0.555 | -0.653 (inactive) | 0.212 | 0.0668 | 0.722 | 1.39 | 0.388 | 1.64 | -0.945 | 0.0264 | 0.324 | 0.151 | -0.197 | -0.0524 | -0.0769 | 0.677 | 0.493 | 0.498 |
| COc1cc(CO)cc(I)c1O[C@H]1C=C(C(=O)NCCO)C[C@@H](N(CC2CCCCC2)C(=O)c2ccc(C(F)(F)F)cc2)[C@@H]1O | 0.199 | -0.267 | -0.49 | -0.0436 (inactive) | 0.626 | 0.0722 | 0.515 | 0.483 | 0.521 | 0.0031 | 1.15 | -1.54 | 0.402 | 0.0208 | -0.21 | -0.087 | -0.2 | -0.144 | 0.465 | -0.8 |
| [N-]=[N+]=NCc1ccccc1C[C@@]1(C(N)=O)N=C(c2ccc(OCCCO)cc2)O[C@@H]1c1ccccc1CN=[N+]=[N-] | 0.448 | 1.09 | 0.378 | 0.515 (inactive) | 1.26 | 0.989 | -0.238 | 0.165 | 0.0137 | 0.764 | 1.43 | -1.55 | 0.144 | 1.37 | 0.693 | -0.0236 | 0.19 | 1.08 | 0.623 | 0.689 |
| COc1c(C)cc(-c2cc3c(c(Cc4ccccc4)n2)[Si](C(C)C)(C(C)C)OC3)cc1C | 0.214 | -0.0724 | -0.313 | -0.206 (inactive) | 0.0744 | -0.0485 | 0.181 | 0.235 | 0.0324 | 0.137 | -0.0363 | -0.637 | 0.265 | 0.0153 | 0.0467 | -0.096 | -0.123 | -0.393 | -0.0091 | 0.229 |
| CN(C)CCCNC(=O)[C@@]1(C)c2ccccc2C(=O)N(Cc2cc(C(F)(F)F)cc(C(F)(F)F)c2)[C@H]1c1ccc(CO)cc1 | 1.01 | 0.202 | 0.0634 | -1.24 (inactive) | -0.753 | -0.477 | -1.9 | -1.14 | -0.992 | -1.34 | -0.488 | -1.85 | -1.31 | 0.139 | 0.0751 | -0.118 | -0.134 | -0.484 | -0.54 | -0.779 |
| CCCc1cccc(=O)o1 | 0.521 | -0.161 | -0.401 | -0.396 (inactive) | 0.215 | 1.04 | -0.21 | 0.182 | 0.646 | 1.06 | 0.364 | -0.672 | 0.427 | 0.0369 | -0.116 | 0.0037 | 0.0723 | 0.0638 | 0.898 | 0.696 |
| CN(C)CCCN1C(=O)[C@@]2(c3ccc([N+](=O)[O-])cc3)CC(=O)N(CC34CC5CC(CC(C5)C3)C4)[C@@H]2c2ccc(CO)cc21 | 1.68 | 1.83 | 0.543 | 0.626 (inactive) | -0.173 | 0.443 | -0.708 | -0.116 | -0.482 | 0.144 | 0.869 | -1.49 | -0.741 | -0.301 | -0.828 | -0.152 | 0.111 | -0.302 | -0.301 | -0.0251 |
